Test results reported in PubChem BioAssay AID1159580 (chemical genetic matrix, 2015).
Values joined by “and” are separate entries in the source; they are usually repeats but may differ in a detail not shown here. Equal values may be shown once. Hit rate of the full screen: of about 5,500 compounds, about 2,000 (36%) were called active. Inconclusive results (about 18%) are left out. Rule as the data show it: active = normalized growth mostly below about 0.91 (no sharp cut-off); inconclusive = no clear call, values can overlap the other calls; inactive = mostly above about 0.92. Some of the results follow.

Assay: chemical genetic growth profiling, strain panel (AID 1159580);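 also: tested at 20 µM; growth read once vehicle control cultures reached saturation at 30 °C; 1 = growth at the plate median or of vehicle wells; lower values mean less growth of the strain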
Conditions: S. cerevisiae deletion strains, growth OD

Measured: normalized growth

CCCCCCCCCCCCCCCCCCOCC(O)CO (configuration not stated)
inactive: locus YAL013W, strain DEP1, stronger effect = lower value 1.01 | locus YAL021C, strain ccr4, stronger effect = lower value 1.01 | locus YAL026C, strain drs2, stronger effect = lower value 1 | locus YAL030W, strain snc1, stronger effect = lower value 0.991 | locus YBL061C, strain skt5, stronger effect = lower value 0.987 | locus YBR009C, strain hhf1, stronger effect = lower value 0.959 | locus YBR021W, strain FUR4, stronger effect = lower value 1.03 | locus YBR023C, strain chs3, stronger effect = lower value 0.99 | locus YBR171W, strain sec66, stronger effect = lower value 0.999 | locus YBR229C, strain ROT2, stronger effect = lower value 1.01 | locus YBR231C, strain swc5, stronger effect = lower value 0.981 | locus YBR279W, strain paf1, stronger effect = lower value 0.992 | locus YCL011C, strain gbp2, stronger effect = lower value 0.988 | locus YCL016C, strain dcc1, stronger effect = lower value 0.994 | locus YCL029C, strain bik1, stronger effect = lower value 1.01 | locus YCL061C, strain MRC1, stronger effect = lower value 0.996 | locus YCL069W, strain vba3, stronger effect = lower value 0.998 | locus YCR088W, strain abp1, stronger effect = lower value 0.997 | locus YDL005C, strain med2, stronger effect = lower value 0.989 | locus YDL035C, strain GPR1, stronger effect = lower value 1.02 | locus YDL040C, strain nat1, stronger effect = lower value 0.973 | locus YDL074C, strain BRE1, stronger effect = lower value 1.06 | locus YDL101C, strain DUN1, stronger effect = lower value 1.01 | locus YDL185W, strain tfp1, stronger effect = lower value 1.02 | locus YDL192W, strain arf1, stronger effect = lower value 1.01 | locus YDR001C, strain nth1, stronger effect = lower value 0.995 | locus YDR069C, strain doa4, stronger effect = lower value 0.973 | locus YDR101C, strain arx1, stronger effect = lower value 1.04 | locus YDR137W, strain rgp1, stronger effect = lower value 0.987 | locus YDR150W, strain NUM1, stronger effect = lower value 0.998 | locus YDR159W, strain sac3, stronger effect = lower value 0.952 | locus YDR162C, strain NBP2, stronger effect = lower value 0.991 | locus YDR195W, strain ref2 0.951 | locus YDR297W, strain sur2, stronger effect = lower value 0.995 | locus YDR318W, strain mcm21, stronger effect = lower value 0.986 | locus YDR334W, strain swr1, stronger effect = lower value 0.994 | locus YDR335W, strain msn5, stronger effect = lower value 1 | locus YDR388W, stronger effect = lower value 1.01 | locus YDR392W, strain spt3, stronger effect = lower value 0.858 | locus YDR502C, strain sam2, stronger effect = lower value 1.02 | locus YEL003W, strain gim4, stronger effect = lower value 0.998 | locus YEL037C, strain rad23, stronger effect = lower value 1 | locus YEL061C, strain CIN8 (second series), stronger effect = lower value 0.992 | locus YEL061C, strain CIN8, stronger effect = lower value 1.01 | locus YER015W, strain faa2, stronger effect = lower value 0.989 | locus YER016W, strain bim1, stronger effect = lower value 0.994 | locus YER110C, stronger effect = lower value 1.01 | locus YER111C, strain swi4, stronger effect = lower value 0.979 | locus YER155C, strain BEM2 (second series), stronger effect = lower value 0.948 | locus YER155C, strain BEM2, stronger effect = lower value 1.01 | locus YER167W, strain BCK2, stronger effect = lower value 1 | locus YFR010W, strain ubp6, stronger effect = lower value 1.01 | locus YGL078C, strain dbp3, stronger effect = lower value 1.02 | locus YGL086W, strain mad1, stronger effect = lower value 1.05 | locus YGL167C, strain pmr1, stronger effect = lower value 0.986 | locus YGL173C, strain kem1, stronger effect = lower value 0.984 | locus YGL227W, strain vid30, stronger effect = lower value 0.985 | locus YGL240W, strain doc1, stronger effect = lower value 0.966 | locus YGL248W, strain PDE1, stronger effect = lower value 1 | locus YGL253W, strain hxk2, stronger effect = lower value 1 | locus YGR135W, strain pre9, stronger effect = lower value 0.968 | locus YGR252W, strain gcn5, stronger effect = lower value 0.969 | locus YHR013C, strain ard1, stronger effect = lower value 0.938 | locus YHR027C, strain rpn1, stronger effect = lower value 0.998 | locus YHR030C, strain SLT2, stronger effect = lower value 1.01 and 1.02 | locus YHR079C, strain IRE1 (second series), stronger effect = lower value 1 | locus YHR079C, strain IRE1, stronger effect = lower value 0.993 | locus YHR094C, strain hxt1, stronger effect = lower value 1.01 | locus YHR129C, strain ARP1, stronger effect = lower value 1.01 | locus YHR142W, strain chs7, stronger effect = lower value 1.04 | locus YHR200W, strain rpn10, stronger effect = lower value 1.01 | locus YIL066C, strain RNR3, stronger effect = lower value 1.01 | locus YIL073C, strain SPO22, stronger effect = lower value 1.01 | locus YIL125W, strain kgd1, stronger effect = lower value 1.01 | locus YIR030C, strain dcg1, stronger effect = lower value 1 | locus YJL092W, strain hpr5, stronger effect = lower value 0.999 | locus YJL095W, strain BCK1 (second series), stronger effect = lower value 0.998 | locus YJL095W, strain BCK1, stronger effect = lower value 1.02 and 0.984 | locus YJL115W, strain asf1, stronger effect = lower value 0.987 | locus YJL129C, strain trk1, stronger effect = lower value 0.984 | locus YJL134W, strain LCB3, stronger effect = lower value 0.997 | locus YJL154C, strain vps35, stronger effect = lower value 0.992 | locus YJL164C, strain tpk1, stronger effect = lower value 1 | locus YJL166W, strain qcr8, stronger effect = lower value 0.99 | locus YJL168C, strain set2, stronger effect = lower value 0.999 | locus YJL187C, strain SWE1 (second series), stronger effect = lower value 1.03 | locus YJL187C, strain SWE1, stronger effect = lower value 0.996
